An excerpt weighted towards active compounds, which were near 1.4% of everything screened.
GLD-1 TGE inh: GLD-1-TGE RNA interaction inhibition (C. elegans); 0.44% of 320,000 active; inhibition, % at 5.96 µM; purified GLD-1 + fluorescein TGE RNA, fluorescence polarization; Q17339;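 active = percent inhibition above a per-plate cutoff, the plate mean of test compounds plus 3 SD, cut at about 30% in these data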;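 also: 0% = DMSO wells with GLD-1 and probe and 100% = wells lacking GLD-1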
Bcl-xL primary: blocks human Bcl-xL binding to Bim BH3 peptide; Q07817; GST-Bcl-xL / FITC-Bim BH3 peptide fluorescence polarization; inhibition, % at 10.9 µM; 0.7% of 320,000 active;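 active = inhibition above the mean of all tested compounds plus 3 SD, cutoff set per campaign, cut at about 30% in these data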;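 also: 0% = DMSO wells and 100% = unlabeled Bim-BH3 peptide competitor; inhibitors lower millipolarization by displacing the labeled peptide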
Target sequence (Q07817 whole entry, looked up): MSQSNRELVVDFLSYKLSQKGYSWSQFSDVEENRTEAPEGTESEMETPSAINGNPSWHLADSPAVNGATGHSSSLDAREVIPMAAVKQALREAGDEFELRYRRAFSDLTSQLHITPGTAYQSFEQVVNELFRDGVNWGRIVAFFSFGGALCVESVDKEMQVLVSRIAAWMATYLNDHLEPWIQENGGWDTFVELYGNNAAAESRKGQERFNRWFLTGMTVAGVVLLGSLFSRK
MEX-5 binding: C. elegans MEX-5 TCR-2 RNA binding activity | MEX-5/FITC-TCR2 RNA binding, fluorescence polarization; hits give low values | activity score (negative = inhibition of binding), % at 10 µM | Q9XUB2 | 0.38% of 300,000 active;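 active = inhibition past about -25% in most replicates, and total fluorescence under double the plate's negative control median, limit read from the data; inconclusive = replicates evenly split on the limit, or fluorescence at least double controls; inactive = too little inhibition in most replicates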;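 also: 0% = DMSO and -100% = 5 µM competing unlabeled TCR2 RNA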
E coli Lon inh: inhibits E. coli Lon protease; purified E. coli Lon protease, fluorescence polarization; inhibition, % at 7.94 µM; 0.42% of 360,000 active; AID 602123; in the data active = inhibition above about 13%, passing the limit was not always enough;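 also: 0% = enzyme with probe and DMSO and 100% = no enzyme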
MCL1-BIM inh: inhibitors of human MCL1 binding to BIM-BH3 peptide | AID 2057 | inhibition, % at 10.9 µM | 0.68% of 320,000 active | GST-MCL1 / FITC-Bim-BH3 fluorescence polarization;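 active = inhibition above the mean inhibition of all tested compounds plus 3 SD, set per campaign, cut at about 40% in these data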;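 also: 0% = DMSO wells and 100% = unlabeled Bim-BH3 peptide control; higher means more loss of mP so more displacement of Bim peptide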
* marks the source's active call; other numbers are inactive results; ? = inconclusive; nt = no result shown.

SMILES	GLD-1 TGE inh	Bcl-xL primary	MEX-5 binding	E coli Lon inh	MCL1-BIM inh
Cc1cccc(C)c1OCC(=O)NNC(=O)CNC(=O)c1ccc(OC(F)F)cc1	0	-1	nt	-10	-11
CCN1C(=O)/C(=C\c2cccs2)C(C(=O)OC)=C1C	-5	2	-78*	-3	-3
O=C1COc2ccc(C(=O)COC(=O)C3CCN(S(=O)(=O)c4cccs4)CC3)cc2N1	7	2	-2	-6	-6
Cc1ccc(N(C(=O)c2csnn2)C(C(=O)NC2CCCCC2)c2cccnc2)cc1 (configuration not stated)	2	7	-1	-5	-3
Cc1cc(Cl)ccc1C(O)c1ncc(-c2ccc(Cl)cc2)[nH]1 (configuration not stated)	nt	nt	nt	-1	nt
O=C(O)c1ccc(Nc2ccc([N+](=O)[O-])c3nonc23)cc1	nt	nt	5	6	nt
CC[C@H](C)/C=C/C1=CC2=C(Cl)C(=O)[C@@]3(C)OC(=O)C(C(=O)[C@H](C)[C@@H](C)O)=C3C2=CO1	19	32*	-19	3	38
COc1ccc(NC(=O)COC(=O)c2ccc(N3CCCC3=O)cc2)cc1	-4	-7	nt	-11	-6
CC(CCc1ccccc1)NC(=O)C1CCN(C(=O)c2sccc2-n2cccc2)CC1 (configuration not stated)	2	72*	2	-3	-3
COc1ccc(NC(C)=O)cc1S(=O)(=O)NCCc1ccccn1	0	1	nt	12	-2
CC(=O)c1c(O)cc(O)c(C(C)=O)c1O	23	22	-7	-1	21
CC1(C)O[C@H]2CC(=O)OC[C@]23[C@H]2CC[C@@]4(C)[C@H](c5ccoc5)OC(=O)[C@H]5O[C@]54[C@]2(C)[C@@H](O)C[C@@H]13	-2	-5	nt	4	-1
Cc1ccc(NC(=O)/C(=C/c2cccc(Br)c2)NC(=O)c2ccco2)cc1	0	2	1	-13	2
COc1ccc(O)c(C(=O)c2cnn(-c3ccc(Cl)cc3)c2)c1	2	2	-1	-9	3
CC(=O)N=c1c(C#N)cc2c(=O)n3ccccc3nc2n1CCCOC(C)C	3	12	6	-9	15
c1coc(C2Nc3cccc4cccc(c34)N2)c1	13	51*	-6	nt	58*
COc1ccc2c(/C=C/c3cc[n+](C)cc3)c[nH]c2c1	-92	-16	?	-92	-38
COc1cc2c(cc1OC)C(c1ccc(-c3ccc(Cl)cc3Cl)o1)=NCC2	5	1	-36*	-5	2
Cc1ccc(S(=O)(=O)N2CCOCC2)cc1C(=O)N1CCN(c2ccc(C(F)(F)F)cn2)CC1	3	nt	nt	0	nt
CN1/C(=C\C=C2/C(=O)Oc3ccccc3C2=O)C(C)(C)c2ccccc21	-127	47*	11	nt	8
Cc1ncc(CO)c(/C=N/NC(=O)c2cc(O)c(O)c(O)c2)c1O	nt	nt	-39*	nt	nt
CCSC1=N/C(=C\c2ccccc2)C(=O)N1	4	4	-40*	-6	0
O=C(NNc1ccccc1)C(=O)NNS(=O)(=O)c1ccc([N+](=O)[O-])cc1	8	12	-35*	0	19
O=C(O[C@@H]1Cc2c(O)cc(O)cc2O[C@@H]1c1cc(O)c(O)c(O)c1)c1cc(O)c(O)c(O)c1	nt	nt	-84*	nt	nt
COc1ccc(-n2ncc3c2CC(C)(C)CC3NC(=O)CSc2ccccn2)cc1 (configuration not stated)	-7	2	0	9	6
SMILES	GLD-1 TGE inh	Bcl-xL primary	MEX-5 binding	E coli Lon inh	MCL1-BIM inh
O=C1NC(=Nc2ccccc2Cl)S/C1=C\c1cc([N+](=O)[O-])ccc1O	-36	-42	-40*	-309	-89
O=C(Nc1ccccc1)c1nn(-c2ccccc2)c(=O)cc1C(F)(F)F	-1	4	-30*	-2	4
CN(CC1CCCO1)S(=O)(=O)c1ccc(C(=O)Nc2nnc(-c3ccccc3)o2)cc1 (configuration not stated)	7	0	1	-4	-1
CCOc1ccc(N(CC(=O)NN=C2CCN(C)CC2)S(C)(=O)=O)cc1	4	7	2	4	4
CCCCN1C2=C(C(=O)CCC2)C(c2ccc(Cl)c(Cl)c2)C2=C1c1ccccc1C2=O (configuration not stated)	5	44*	-3	3	43*
Nc1cccc2c1C(=O)N(CCOc1ccccc1F)C2=O	30	35*	-12	15	37
COc1cc(C(=O)Nc2nc3ccccc3[nH]2)ccc1OC(F)F	1	73*	2	5	-6
Cn1c(=O)[nH]c2c(Cl)nccc21	0	7	0	7	2

Source: PubChem BioAssay (several laboratories)
